Assay outcomes as filed in PubChem BioAssay.
Rows were chosen to be rich in hits. Some 2.3% of all compounds tested hit in one or more screens of this group.
CF NFkB block: cystic fibrosis NF-kB activation inhibition; 0.86% of 360,000 active; KKLEB NF-kB-GFP reporter, PAF-induced, GFP fluorescence overnight; inhibition, % at 5 µM;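 active = at least 50% inhibition at 5 µM, scaled per plate between neutral and stimulator controls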;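 note: PAF is a Pseudomonas aeruginosa culture filtrate used as stimulus; plate controls were PAF-stimulated DMSO wells for no effect and unstimulated DMSO wells for full effect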
LGR2 inh: inhibitors of bursicon-induced Drosophila LGR2 receptor cAMP signaling. HEK293 LGR2, CRE-luciferase, bursicon-stimulated, 4 h. inhibition, % at 9.99 µM. 0.35% of 380,000 active. AID 720647;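 active = drop in luminescence signal, shown as inhibition above about 50% in the replicate tests, limit read from the data, passing the limit was not always enough; inconclusive = probably only some replicates passing the limit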;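 note: agonist challenge used bursicon conditioned medium at about half maximal strength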
HIF-2a block: blocks HIF-2a reporter activity; inhibition, % at 18.8 µM; 786-0 RCC cells HIF-2a reporter, luciferase luminescence, overnight; 0.72% of 360,000 active;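 active = inhibition of the luminescence signal of 40% or more relative to plate controls, in a single-dose primary screen at 18.75 µM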
TWEAK-Fn14 inh: blocks TWEAK-Fn14 interaction in a reporter cell assay; TWEAK-stimulated Fn14 reporter cells, luciferase luminescence, 8 h; inhibition, % at 10 µM; 2% of 360,000 active; AID 1159606; in the data active = inhibition above about 50%
hiPSC survival: increases survival of single human iPS cells | survival enhancement, % at 20 µM | 0.044% of 360,000 active | hiPSC single-cell survival, ATPlite luminescence; 100% = ROCK inhibitor wells, 0% = DMSO; in the data active = survival enhancement above about 18%;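 note: cells exposed to compounds for 16 hours before the ATP read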
KKLEB cytotox: CF airway cell cytotoxicity counter-screen | KKLEB CF airway cells viability, ATPlite luminescence, overnight; active compounds read low; cells stimulated with P. aeruginosa culture filtrate | activity change (cytotoxicity), % at 5 µM | 0.36% of 360,000 active | AID 602141;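 active = corrected activity change at or below -50% at 5 µM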
Starred values were filed as active, the others as inactive; ? = inconclusive; / = no result shown.

SMILES	CF NFkB block	LGR2 inh	HIF-2a block	TWEAK-Fn14 inh	hiPSC survival	KKLEB cytotox
O=C(O[C@@H]1OC2COC(=O)c3cc(O)c(O)c(O)c3-c3c(cc(O)c(O)c3O)C(=O)O[C@@H]([C@H]1O)[C@@H]2O)c1cc(O)c(O)c(O)c1	7.8	/	7.7	75.3*	0.9	-26.6
Brc1cccc(-c2nnc(SCc3nc4ccccc4[nH]3)o2)c1	-6.5	/	23.5	11.5	-0.2	-16.3
CCC(C)(C)c1ccc2c(c1)C(=O)c1ccccc1C2=O	21.6	-39.4	-180.9	61.1*	-1.5	-12.7
CCc1cccc(OCC(=O)Nc2ccc(C)c(S(=O)(=O)N3CCCCCC3)c2)c1	12.5	-75.3	15.6	50.4*	-0.4	-15.6
O=C(C[C@H]1C=C[C@@H](NC(=O)CN2CCOCC2)[C@@H](CO)O1)NCc1cccc(F)c1	/	-22.0	/	/	/	/
c1ccc(-c2nnsc2-c2ccccc2)cc1	17.4	-13.1	8.8	-20.3	0.0	-12.2
NC(=O)c1cccc(-c2cnc3c(Nc4cccc(OC(F)(F)C(F)F)c4)nccn23)c1	10.9	8.4	-242.4	72.2*	-1.1	-10.4
CCN1C(=O)[C@H]2[C@H]3CN=C(SCc4ccc(Cl)cc4)N3[C@@](Cc3ccccc3)(C(=O)OC)[C@H]2C1=O	-24.5	16.5	4.2	7.8	1.2	8.0
NC(Cc1ccc(C(F)(F)F)cc1)c1csc(Nc2cc(Oc3ccccc3)ncn2)n1 (configuration not stated)	90.6*	/	11.4	13.7	-4.1	-93.8*
COc1ccccc1NC(=O)c1ccccc1NS(=O)(=O)c1cccs1	6.6	11.1	9.5	5.7	1.6	-5.9
N#C[C@H]1[C@H](c2ccccc2-c2cccc(F)c2)[C@@H](CO)N1C(=O)NC1CCCC1	/	19.5	/	/	/	/
O=C(Nc1cccc(Cl)c1N1CCOCC1)c1cc([N+](=O)[O-])ccc1N1CCOCC1	-18.4	-7.5	5.7	-12.1	0.3	-1.8
COc1ccc(NC(=O)Nc2ccc3c(c2)C(=O)N([C@@H](C)CO)C[C@@H](C)[C@@H](CN(C)C(=O)Nc2ccc4c(c2)OCO4)O3)cc1	/	-5.6	/	/	/	/
CCNc1nc(-c2sc(NC(=O)C(C)(C)C)nc2C)c(-n2cc(-c3ccccc3)nn2)s1	/	-22.7	-9.3	86.1*	-0.1	/
COc1ccc(Oc2c(Cl)cnn(-c3ccc(C)cc3)c2=O)cc1	-4.2	-10.8	-5.5	4.5	-6.1	0.0
CC(C)NC(=O)Nc1ccc2c(c1)CC(=O)N([C@H](C)CO)C[C@@H](C)[C@H](CN(C)C(=O)Nc1ccccc1)O2	/	-4.7	/	/	/	/
CCN(CC)CCOc1ccc(Br)cc1	-5.2	-8.2	11.4	0.4	1.3	-3.8
CC(C)CC#Cc1ccc2c(c1)O[C@@H](CN(C)C(=O)Cc1ccncc1)[C@H](C)CN([C@@H](C)CO)S2(=O)=O	/	-5.9	/	/	/	/
C[C@@H]1CN([C@@H](C)CO)C(=O)c2cc(NS(=O)(=O)c3ccc(Cl)cc3)ccc2O[C@@H]1CN(C)S(=O)(=O)c1ccccc1	/	8.2	/	/	/	/
CCCc1cc(C(=O)Nc2ccc(C(=O)c3ccc(F)cc3)cc2)n(C)n1	19.6	/	-16.8	50.4*	1.5	-13.4
CCN(CC)c1ccc2cc(-c3nnc(-c4ccccc4)o3)c(=O)oc2c1	-108.9	-15.9	-204.0	67.1*	-1.9	12.6
COc1ccc(-c2nsc3c(N4CCCCC4)ncnc23)cc1	-26.4	/	59.8*	101.5*	-6.5	-62.0*
N#C[C@@H]1[C@H](c2ccc(C#Cc3ccc(F)cc3)cc2)[C@@H](CO)N1C(=O)Nc1ccc(F)cc1	/	59.1*	/	/	/	/
O=C(N/N=C/c1cc([N+](=O)[O-])ccc1O)NC12CC3CC(CC(C3)C1)C2	3.9	/	28.3	93.0*	2.5	-10.2
COC(=O)c1ccc(C(=O)OC)c(NC(=O)N2c3ccccc3Sc3ccccc32)c1	53.6*	-7.3	12.3	-33.6	-0.5	-54.4*
SMILES	CF NFkB block	LGR2 inh	HIF-2a block	TWEAK-Fn14 inh	hiPSC survival	KKLEB cytotox
C[C@@H]1CCCCO[C@@H](CN(C)Cc2ccncc2)[C@H](C)CN([C@@H](C)CO)C(=O)c2cc(NC(=O)c3ccccc3)ccc2O1	/	-22.0	/	/	/	/
CC(=O)N/C(=N/c1nc(C)cc(C)n1)Nc1ccc(NC(C)=O)cc1	-15.4	/	12.1	-16.2	1.1	10.4
CN(C)c1ccc(-c2nc3ccccc3n2C)cc1	-11.8	73.9*	-55.4	43.2	-5.8	-49.0
CS(=O)(=O)N1[C@@H]2c3ccc(-c4cccc(F)c4)c(=O)n3C[C@@H]2[C@@H](CO)[C@@H]1C(=O)NC1CCC1	/	11.7	/	/	/	/
O=C(NCC1CCOCC1)c1ccc(-c2ccc(F)c(F)c2)c2ccoc12	-13.1	-12.2	-31.7	-7.1	-0.9	8.7
N#Cc1cnn2cc(-c3ncc(C(F)(F)F)cc3Cl)cnc12	-13.3	/	-99.8	-9.9	-1.9	0.6
CN(C)Cc1c(O)ccc2cc(-c3nc4ccccc4n3C)c(=O)oc12	20.1	2.7	20.8	55.6*	-0.4	-1.8
O=C(C[C@H]1CC[C@@H]2[C@H](COC[C@@H](O)CN2Cc2ccccc2F)O1)NC1CCC1	/	1.8	/	/	/	/
CC12CCC(=O)C=C1CCC1C3CC(O)C(O)(C(=O)CO)C3(C)CC(O)C12F (configuration not stated)	78.4*	6.7	12.5	1.3	0.3	-6.7
CC(=O)c1c(C)[nH]c(C)c1C(C)=O	4.1	/	-15.7	62.1*	2.7	-5.3
O=C(Cc1ccccc1)N[C@H]1C=C[C@@H](CC(=O)N2CCOCC2)O[C@@H]1CO	/	9.2	/	/	/	/
CC(=O)c1cccc([N+](=O)[O-])c1	-9.8	6.1	2.5	-4.2	-1.5	0.1
COc1ccc(NC(=O)Nc2ccc3c(c2)C(=O)N([C@H](C)CO)C[C@H](C)[C@H](CN(C)Cc2ccccc2)OCCCC[C@@H](C)O3)cc1	/	-0.6	/	/	/	/
O=C(N/N=C\c1ccc2c(c1)OCO2)c1cncc(Br)c1	9.7	15.6	-57.1	58.2*	0.3	-5.0
O=C(CCn1cccn1)Nc1ccc2c(c1)OCCO2	5.5	13.6	-0.2	78.3*	0.3	-2.7
O=C(NCCO)c1cccc(Nc2nc(-c3ccccc3)c3cc(Cl)ccc3n2)c1	-27.3	/	20.5	51.0*	-2.3	-1.7
CC(=O)NC1Sc2ccccc2N=C1c1ccccc1 (configuration not stated)	-7.0	-49.4	-175.9	53.0*	-0.3	15.8
O=C1Nc2ccc(Br)cc2/C1=C/C(=O)c1ccccc1	18.0	11.1	22.8	54.8*	-2.1	8.9
Cc1noc(C)c1NC(=O)Nc1ccc2c(c1)CC(=O)N([C@@H](C)CO)C[C@H](C)[C@@H](CN(C)Cc1ccc(-c3ccccc3)cc1)O2	/	-1.3	/	/	/	/
